# Measurements taken from the antibiotic and cytotoxicity screens of Wong et al. (2023).
# Out of some 39,000 compounds screened, about 3,300 (8.5%) were called active. Shown is part of a subset that was picked to be rich in actives.
# System: HepG2
# Test: cytotoxicity call (relative viability < 0.9)
# Conditions: 10 µM
row,SMILES,cytotoxicity call
1,C[C@@H]1CN([C@@H](C)CO)C(=O)c2cc(NC(=O)Nc3ccccc3)ccc2O[C@@H](C)C/C=C/CO[C@H]1CN(C)S(=O)(=O)c1ccc(F)cc1,active
2,O=C1c2cccc(O)c2C(=O)c2c(O)cccc21,active
3,O=C1O[C@H](c2ccccc2)[C@H](c2ccccc2)N2[C@H]1[C@@H](C(=O)O)[C@]1(C(=O)Nc3ccc(C#CC4(O)CCCCCC4)cc31)[C@H]2c1ccccc1OCCO,inactive
4,COc1ccc(NC(=O)N(C)C[C@H]2Oc3ccc(NS(=O)(=O)c4cn(C)cn4)cc3CC(=O)N([C@@H](C)CO)C[C@@H]2C)cc1,inactive
5,C[C@@H]1CCCCO[C@H](CN(C)C(=O)Nc2cccc3ccccc23)[C@H](C)CN([C@H](C)CO)C(=O)c2cc(NS(=O)(=O)c3cccs3)ccc2O1,active
6,C[C@@H]1CN([C@@H](C)CO)C(=O)c2cccc(NC(=O)C3CCOCC3)c2O[C@H]1CN(C)S(=O)(=O)c1cn(C)cn1,inactive
7,C[C@@H]1CN([C@@H](C)CO)C(=O)c2cc(/C=C/c3ccccc3)cnc2O[C@@H]1CN(C)C(=O)CN1CCOCC1,inactive
8,C[C@H]1CN([C@@H](C)CO)S(=O)(=O)c2ccc(C#CCN(C)C)cc2O[C@H]1CN(C)C(=O)c1ccccc1F,inactive
9,C[C@@H]1CN([C@H](C)CO)C(=O)c2cc(NC(=O)Nc3ccc(C(F)(F)F)cc3)ccc2O[C@H]1CN(C)Cc1ccc(-c2ccccc2)cc1,active
10,NC[C@@H]1CC(=O)N(Cc2ccccc2)C1,inactive
11,CC(C)(C)[S@@](=O)N1Cc2cc(C(=O)NCc3ccc4c(c3)OCO4)nc(-c3cccc(-c4ccccc4)c3)c2[C@H]1CCO,inactive
12,COc1ccc2c3c([nH]c2c1)[C@H](CO)N(C[C@]13CCN(CC1)S(=O)(=O)C)C(=O)Nc1ccc(cc1)F,inactive
13,C[C@@H]1CCCCO[C@H](CN(C)Cc2ccc(Cl)c(Cl)c2)[C@@H](C)CN([C@H](C)CO)C(=O)c2cc(NC(=O)CCC(F)(F)F)ccc2O1,inactive
14,COCC#Cc1ccc2c(c1)O[C@H](CN(C)C(=O)Nc1ccccc1F)[C@H](C)CN([C@H](C)CO)S2(=O)=O,inactive
15,COCCOC(=O)N1C(=O)[C@@]2(c3cc(C#CC4=CCCCC4)ccc31)[C@H](C(=O)N1CCN(c3ncccn3)CC1)[C@H]1C(=O)O[C@H](c3ccccc3)[C@H](c3ccccc3)N1[C@@H]2c1ccc(O)cc1,inactive
16,O=C(C[C@H]1C[C@@H]2c3cc(NS(=O)(=O)c4ccccc4)ccc3O[C@@H]2[C@@H](CO)O1)NC1CCCCC1,inactive
17,CC(C)NC(=O)Nc1ccc2c(c1)C(=O)N([C@H](C)CO)C[C@H](C)[C@H](CN(C)S(=O)(=O)c1cccs1)O2,inactive
18,C[C@H]1CN([C@@H](C)CO)C(=O)Cc2cc(NS(=O)(=O)c3cccs3)ccc2O[C@@H]1CN(C)Cc1ccc(Oc2ccccc2)cc1,inactive
19,Cc1ccc(S(=O)(=O)Nc2ccc3c(c2)C(=O)N([C@H](C)CO)C[C@@H](C)[C@H](CN(C)Cc2ccc(-c4ccccc4)cc2)O3)cc1,inactive
20,CCc1c(O)cc(O)c(C(=O)c2ccc(OCCN3CCOCC3)c(OC)c2)c1CC(=O)N(CCOC)CCOC,active
21,COc1cccc(-c2cn(CC[C@H]3CC[C@@H](NC(=O)CN(C)C)[C@H](CO)O3)nn2)c1,inactive
22,COc1ccc(NC(=O)N(C)C[C@H]2OCCCC[C@H](C)Oc3ccc(NS(=O)(=O)c4ccc(Cl)cc4)cc3C(=O)N([C@@H](C)CO)C[C@@H]2C)cc1,inactive
23,CS(=O)(=O)Nc1ccc([N+](=O)[O-])cc1Oc1ccccc1,inactive
24,COc1ccc(CNC(=O)C[C@@H]2C[C@@H]3c4cc(NC(=O)NC5CCCC5)ccc4O[C@@H]3[C@@H](CO)O2)cc1,inactive

row,SMILES,cytotoxicity call
1,C[C@@H]1CN([C@H](C)CO)C(=O)Cc2cc(NS(=O)(=O)c3ccc(Cl)cc3)ccc2O[C@H]1CN(C)Cc1ccc(-c2ccccc2)cc1,inactive
2,CC(O)C1C(=O)N2C(C(=O)O)=C(SC3CNC(C(=O)N(C)C)C3)C(C)C12 (stereo unspecified),inactive
3,C=CCSC1=N[C@@]2(COCc3ccc(OC)cc3)Oc3ccccc3[C@H]([C@H]2CO[Si](C)(C)C(C)(C)C)N1C(=O)c1ccccc1,inactive
4,CC[C@@]1(C)N[C@H](C(=O)O)CS1,inactive
5,C[C@@H]1CN([C@H](C)CO)C(=O)Cc2cc(NC(=O)Nc3cccc4ccccc34)ccc2O[C@H]1CN(C)C(=O)Nc1ccc(F)cc1,inactive
6,CCC(=O)N[C@H]1CC[C@H](CC(=O)OC)O[C@@H]1CO,inactive
7,C[C@@H]1CN([C@H](C)CO)C(=O)c2cc(NC(=O)CCC(F)(F)F)ccc2O[C@@H](C)CCCCO[C@H]1CN(C)S(=O)(=O)c1ccc(Cl)cc1,active
8,COc1ccc2c3c([nH]c2c1)[C@H](CO)N(C[C@]13CCN(CCc2ccccc2)CC1)C(=O)CN1CCOCC1,inactive
9,COc1ccc(S(=O)(=O)Nc2ccc3c(c2)C(=O)N([C@H](C)CO)C[C@H](C)[C@@H](CN(C)C(=O)Nc2cccc4ccccc24)OCCCC[C@@H](C)O3)cc1,inactive
10,CC(=O)n1cc([C@@H]2C=C(C(=O)N3CCCCCCC3)O[C@H](OCc3ccc(CO)cc3)C2)c2ccccc21,inactive
11,C[C@@H]1CCCCO[C@@H](CN(C)S(=O)(=O)c2cn(C)cn2)[C@H](C)CN([C@H](C)CO)C(=O)c2cc(N(C)C)ccc2O1,inactive
12,C[C@H](CO)N1C[C@H](C)[C@H](CN(C)C(=O)Nc2ccc(C(F)(F)F)cc2)Oc2c(NC(=O)C3CCCCC3)cccc2C1=O,active
13,COc1ccc(CN(C)C[C@@H]2OCCCC[C@@H](C)Oc3ccc(NC(=O)Nc4ccc(C(F)(F)F)cc4)cc3C(=O)N([C@@H](C)CO)C[C@@H]2C)cc1,active
14,C[C@@H]1CCCCO[C@H](CN(C)CC2CCCCC2)[C@@H](C)CN([C@H](C)CO)C(=O)c2cc(NS(=O)(=O)c3cccs3)ccc2O1,inactive
15,Cc1ccc(S(=O)(=O)Nc2ccc3c(c2)C(=O)N([C@H](C)CO)C[C@H](C)[C@@H](CN(C)Cc2ccc(Cl)c(Cl)c2)OCCCC[C@@H](C)O3)cc1,inactive
16,COc1ccc(CN(C)C[C@H]2OCCCC[C@H](C)Oc3ccc(NC(=O)Nc4ccc(C(F)(F)F)cc4)cc3C(=O)N([C@H](C)CO)C[C@H]2C)cc1,active
17,C[C@@H]1CN([C@H](C)CO)C(=O)c2cc(NC(=O)CCCN(C)C)ccc2O[C@H]1CN(C)S(=O)(=O)c1ccc(Cl)cc1,inactive
18,COc1ccc(S(=O)(=O)Nc2ccc3c(c2)C(=O)N([C@H](C)CO)C[C@@H](C)[C@H](CN(C)Cc2ccc(C(F)(F)F)cc2)OCCCC[C@H](C)O3)cc1,inactive
19,CCS(=O)(=O)Nc1ccc2c(c1)C(=O)N(C)[C@H]1CC[C@H](CC(=O)N[C@@H]3CCN(Cc4ccccc4)C3)O[C@H]1CO2,inactive
20,C[C@@H]1CCCCO[C@@H](CN(C)Cc2ccc(C(F)(F)F)cc2)[C@@H](C)CN([C@H](C)CO)C(=O)c2cc(NC(=O)Nc3ccc(C(F)(F)F)cc3)ccc2O1,inactive
21,COc1ccc(NC(=O)Nc2cccc3c2O[C@H](CN(C)Cc2ccc(-c4ccccc4)cc2)[C@H](C)CN([C@H](C)CO)C3=O)cc1,active
22,C[C@H](CO)N1C[C@H](C)[C@H](CN(C)Cc2ccc(Oc3ccccc3)cc2)Oc2ccc(NC(=O)Nc3ccc4c(c3)OCO4)cc2C1=O,inactive
23,Cc1ccc(S(=O)(=O)Nc2ccc3c(c2)C(=O)N([C@@H](C)CO)C[C@@H](C)[C@@H](CN(C)Cc2ccc(Oc4ccccc4)cc2)O3)cc1,active
24,Cc1ccc(S(=O)(=O)Nc2ccc3c(c2)CC(=O)N([C@@H](C)CO)C[C@@H](C)[C@@H](CN(C)Cc2ccc(Oc4ccccc4)cc2)O3)cc1,inactive

row,SMILES,cytotoxicity call
1,C[C@H](CO)N1C[C@H](C)[C@@H](CN(C)Cc2ccc(-c3ccccc3)cc2)Oc2ccc(NC(=O)c3ccncc3)cc2C1=O,inactive
2,C[C@@H]1CC[C@@]2(OC1)O[C@H]1C[C@H]3[C@H]4C[C@@H](O)[C@H]5C[C@@H](O[C@@H]6O[C@H](CO)[C@H](O[C@@H]7O[C@H](CO)[C@@H](O)[C@H](O[C@@H]8OC[C@@H](O)[C@H](O)[C@H]8O)[C@H]7O[C@@H]7O[C@H](CO)[C@@H](O)[C@H](O)[C@H]7O)[C@H](O)[C@H]6O)CC[C@]5(C)[C@@H]4CC[C@]3(C)[C@H]1[C@@H]2C,active
3,Cn1nnc(NCc2ccccc2)n1,inactive
4,C[C@H]1CN([C@@H](C)CO)C(=O)c2cccc(NS(=O)(=O)c3ccc(F)cc3)c2O[C@@H]1CN(C)Cc1ccc(-c2ccccc2)cc1,inactive
5,CO[C@H]1CN(C)C(=O)c2cc(NS(=O)(=O)c3cn(C)cn3)ccc2OC[C@H](C)N(CC2CC2)C[C@H]1C,inactive
6,COCC(=O)Nc1ccc2c(c1)C(=O)N(C)[C@@H]1CC[C@H](CC(=O)NCc3ccccc3Cl)O[C@@H]1CO2,inactive
7,C[C@@H]1CN([C@@H](C)CO)C(=O)c2cc(NS(=O)(=O)c3cccs3)ccc2O[C@@H](C)CCCCO[C@H]1CN(C)C(=O)Nc1cccc2ccccc12,inactive
8,COC12C(COC(N)=O)C3=C(C(=O)C(C)=C(N)C3=O)N1CC1NC12 (stereo unspecified),active
9,C[C@@H]1CN([C@@H](C)CO)C(=O)c2cc(NS(=O)(=O)c3ccc(F)cc3)ccc2O[C@@H](C)CCCCO[C@@H]1CN(C)S(=O)(=O)c1ccc(Cl)cc1,inactive
10,C[C@@H]1CN([C@@H](C)CO)S(=O)(=O)c2ccc(C3=CCCCC3)cc2O[C@H]1CN(C)C(=O)C1CCOCC1,inactive
11,CC(C)NC(=O)Nc1ccc2c(c1)C(=O)N([C@@H](C)CO)C[C@@H](C)[C@@H](CN(C)S(=O)(=O)c1cn(C)cn1)OCCCC[C@@H](C)O2,inactive
12,COc1ccc([Si](C)(C)[C@@H]2[C@@H](CC(=O)N3Cc4ccccc4C[C@H]3CO)O[C@]3(C(=O)N(Cc4cccc(N5C(=O)c6cccc7cccc5c67)c4)c4ccccc43)[C@H]2C)cc1,inactive
13,Nc1c[nH]ccc1=O,inactive
14,Cc1noc(C)c1S(=O)(=O)Nc1ccc2c(c1)C(=O)N([C@H](C)CO)C[C@H](C)[C@@H](CN(C)C(=O)NC1CCCCC1)O2,inactive
15,CN1C(=O)c2cc(NS(C)(=O)=O)ccc2OC[C@@H]2O[C@H](CC(=O)N3CCOCC3)CC[C@@H]21,inactive
16,CC(=O)N(O)CCCCCNC(=O)CC(O)(CC(=O)NCCCCCN(O)C(C)=O)C(=O)O,inactive
17,C[C@@H]1CCCCO[C@@H](CN(C)C(=O)Nc2cccc3ccccc23)[C@@H](C)CN([C@H](C)CO)C(=O)c2cc(NC(=O)c3ccncc3)ccc2O1,inactive
18,COCCNC(=O)C[C@H]1CC[C@@H]2[C@H](COC[C@H](O)CN2S(=O)(=O)c2ccccc2C)O1,inactive
19,C[C@H](CO)N1C[C@H](C)[C@@H](CN(C)Cc2ccccc2F)Oc2cc(C#CC3CC3)ccc2S1(=O)=O,inactive
20,O=C1CCC(c2ccc(O)cc2)CC1,inactive
21,CC[C@@H](C)[C@H]1O[C@@]2(CC[C@@H]1C)C[C@H]1C[C@@H](CC=C(C)[C@@H](O[C@H]3C[C@@H](OC)[C@@H](O[C@H]4C[C@@H](OC)[C@@H](O)[C@@H](C)O4)[C@@H](C)O3)[C@@H](C)C=CC=C3CO[C@H]4[C@@H](O)C(C)=C[C@@H](C(=O)O1)[C@]34O)O2.CO[C@H]1C[C@@H](O[C@@H]2[C@@H](OC)C[C@@H](O[C@@H]3C(C)=CC[C@@H]4C[C@@H](C[C@@]5(CC[C@@H](C)[C@H](C(C)C)O5)O4)OC(=O)[C@@H]4C=C(C)[C@H](O)[C@@H]5OCC(=CC=C[C@@H]3C)[C@@]45O)O[C@@H]2C)O[C@@H](C)[C@@H]1O,active
22,C[C@@H]1CN([C@H](C)CO)C(=O)c2c(c3ccccc3n2C)-c2ccccc2CO[C@@H]1CN(C)Cc1ccc(Oc2ccccc2)cc1,inactive
23,COc1ccc(S(=O)(=O)N(C)C[C@@H]2Oc3c(NC(=O)Nc4cccc5ccccc45)cccc3C(=O)N([C@H](C)CO)C[C@@H]2C)cc1,inactive
